# Bioassay records from PubChem.
# This is a sample that favours compounds with a hit; in the whole collection about 13% have one here.
# L major viab: inhibitors of Leishmania major promastigote growth | Leishmania major promastigotes, resazurin fluorescence viability | 9% of 200,000 active | inhibition, % at 10 µM; in the data active = inhibition above about 50%;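 also: promastigotes grown with compound for 44 hours at 28 °C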
# WT yeast gro inh: growth inhibition of WT yeast, mitochondrial fusion screen | 2.1% of 190,000 active | inhibition, % at 10 µM | AID 1362 | mitochondrial fusion phenotypic screen, WT strain; in the data active = inhibition above about 58%; tested in S. cerevisiae
# CHOP inh: inhibitors of CHOP induction in ER stress response. CHO-K1 CHOP-promoter luciferase, tunicamycin-induced, 15-18 h. inhibition, % at 10 µM. 3.8% of 220,000 active;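 active = compounds that reduced the stress-induced luciferase reporter signal by more than about 70% of percent inhibition, limit read from the data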
# RAM network inh: yeast RAM network inhibition; S. cerevisiae dse1pr::URA3 reporter, 5-FOA growth OD615, 2 d; analog-sensitive cbk1-as2 kinase mutant strain; inhibition, % at 50 µM; AID 868; 1.8% of 190,000 active;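 active = inhibition above a set limit, 3 SD over mean compound inhibition, cut at about 8.4% in these data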;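 also: inhibition rescues growth on 5-FOA so higher OD means more RAM inhibition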
# A number is an active result; . = inactive; / = no result given.
SMILES,L major viab,WT yeast gro inh,CHOP inh,RAM network inh
O=S(=O)(Nc1nc2ccccc2nc1Cl)c1ccc(Br)cc1,.,.,.,.
CCc1ccc2[nH]c(=O)c(CN(Cc3ccccc3)C(=O)Nc3ccccc3OC)cc2c1,64,.,73,.
O=C(CCc1nnc(-c2ccsc2)o1)N1CCc2c(Cl)cccc2C1,.,.,.,.
CCCc1cc(C(=O)OC)c(NC(=O)OCC)s1,.,.,74,.
CCOC(=O)C1(Cc2cccc(OC)c2)CCN(Cc2cccnc2)CC1,55,.,.,.
Cc1ccc(N2CCN(CC(O)COc3cccc4ccccc34)CC2)cc1 (stereo unspecified),/,/,86,/
CCCn1c(=O)c(C(=O)Nc2ncccc2C)c(O)c2ccccc21,.,.,.,.
CCOC(=O)C1=C(N)OC2=C(C(=O)CC(C)(C)C2)C1c1cc(CSc2nnnn2C)cs1 (stereo unspecified),.,.,.,.
COc1ccc(-c2[nH]n(-c3ccc([N+](=O)[O-])cc3)c(=O)c2C=NCc2ccncc2)cc1,99,.,85,.
Cc1ccc2sc(NNC(=O)C3COc4ccccc4O3)nc2c1C (stereo unspecified),.,67,.,.
COc1cc(OC)cc(C(=O)N[C@H](C(=O)OCC(=O)Nc2ccc(C(N)=O)cc2)C(C)C)c1,55.9,.,.,.
O=C(Cn1[nH]c(=O)c2ccccc2c1=O)NC1CCCCCC1,.,.,.,.
CCOc1cc(CNc2ccc3cn[nH]c3c2)ccc1OC,79.0,.,.,.
NS(=O)(=O)c1ccc(NC(=O)COC(=O)/C(=C/c2cccs2)c2cccs2)cc1,.,.,.,.
NNc1nc(N)c2c(n1)-c1ccccc1CC21CCCC1,100,.,.,.
C/C(=N\Nc1cc(C)nc(-c2ccccc2O)n1)c1ccccc1O,/,/,.,/
CCN(CC)S(=O)(=O)c1ccc(-c2nnc(SCC(=O)N3c4ccccc4CC3C)n2CC)cc1 (stereo unspecified),91,.,.,.
O=C(Cn1cc2c(n1)CCCC2)Nc1cc(-c2cccc(Cl)c2)no1,.,.,95,.
O=C(COC(=O)CNC(=O)C1CCCCC1)Nc1ccc(Cl)cc1F,.,.,.,.
COC(=O)C1CSc2[nH]c(=O)sc2C1c1ccc(OC)c(OC)c1 (stereo unspecified),.,77,.,.
Cc1ccc(-n2cc(CN3CCNC(=O)CC3)c(-c3cccc(C)c3)n2)cc1,.,.,.,.
Cc1ccc(-c2nc(NCCN3CCOCC3)c3ccccc3n2)cc1,80.7,.,.,.
Cc1cc(C)c2nc(C(F)(F)F)nc(NCCCN3CCOCC3)c2c1,95,.,.,.
Cc1cc(Oc2ccc(C#N)cc2)nc(NCc2ccccc2)n1,.,.,77,.
CCOC(=O)CSc1nc2sc3c(c2c(=O)[nH]1)CC(C)(CC)OC3 (stereo unspecified),.,.,.,.
SMILES,L major viab,WT yeast gro inh,CHOP inh,RAM network inh
O=C(N/N=C/c1cccc([N+](=O)[O-])c1)c1ccccc1-n1cccc1,.,.,.,.
CCCNC(=O)N1CCN(S(C)(=O)=O)CC1,.,.,.,.
CCN1CCN(c2cc(C)c3cc(NC(=O)c4cccc(OC)c4)ccc3n2)CC1,/,/,.,/
O=C1Nc2ccc(Br)cc2/C1=C/C1CC=CCC1 (stereo unspecified),99,.,95,.
COc1ccc(CN2CCCC(C(=O)c3ccc(Cl)cc3)C2)cc1Cn1cccn1 (stereo unspecified),96,.,.,.
COc1ccccc1NC(=O)CN(c1ccc(C23CC4CC(CC(C4)C2)C3)cc1)S(C)(=O)=O,79.3,.,.,.
COC(=O)c1cc(NC2c3ccccc3C(=O)N2CCN2CCOCC2)cc(C(=O)OC)c1 (stereo unspecified),.,.,.,.
CSCCC(NC(=O)c1ccc([N+](=O)[O-])cc1Cl)C(=O)OCC(=O)NCCCc1ccccc1 (stereo unspecified),.,.,.,9.5
CN(Cc1ccccc1)C(=S)Nc1ccc(OC(F)F)cc1,.,.,.,.
Nc1nc(Nc2ccccc2F)nc(N2CCOCC2)c1[N+](=O)[O-],/,/,.,/
CCOC(=O)c1cc2c(N)c(C(=O)c3ccc(Br)cc3)sc2[nH]c1=O,.,.,.,.
CN(C)CCCN(Cc1ccccc1)C(=S)Nc1ccc(OC(F)F)cc1,99.4,.,.,.
C=CCNS(=O)(=O)c1cccc(C(C)=O)c1,54,.,.,.
O=C(CSc1nc2ccccc2c(=O)n1Cc1ccco1)NCc1ccco1,.,.,.,.
Cc1cc(C)c(C(=O)COC(=O)CCNS(=O)(=O)c2c(Cl)cccc2Cl)cc1C,73.5,.,.,10.3
